Experimental data reported in the supplement of paper PMC11732987, “Enantioselective OTUD7B fragment discovery through chemoproteomics screening and high-throughput optimisation” (Communications Chemistry, 2025).

How the values were obtained:
Assay in all cases: log2 ratio of Biotin-Ahx-Ub-VS probe labelling (fragment/DMSO); higher = less target engagement (more negative = stronger competition), active = hit call of the paper (q ≤ 0.05, log2 ratio ≤ -1)
Details in all cases: compound concentration: 200 uM; treatment time: 3 h
OTUD6B = biological target: T1, OTUD6B (UniProt Q8N6M0)
T1 sequence (whole entry): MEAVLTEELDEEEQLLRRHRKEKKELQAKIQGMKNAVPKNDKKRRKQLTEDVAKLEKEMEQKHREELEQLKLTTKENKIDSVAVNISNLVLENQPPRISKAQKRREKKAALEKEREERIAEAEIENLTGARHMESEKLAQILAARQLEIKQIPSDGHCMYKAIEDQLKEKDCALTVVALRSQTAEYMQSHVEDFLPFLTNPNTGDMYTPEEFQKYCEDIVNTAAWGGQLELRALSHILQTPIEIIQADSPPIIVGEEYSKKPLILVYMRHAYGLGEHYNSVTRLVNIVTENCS
Method in brief: (§1)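 Labelling with Biotin-Ahx-Ub-VS (0.5 µM final, 1 h) followed a 3 h triplicate treatment of HEK293T lysate (495 µg per sample, Tris/CHAPS/IGEPAL buffer with protease inhibitors) with fragment at 200 µM or vehicle. Labelled DUBs were NeutrAvidin-enriched, digested with LysC and trypsin, and run by diaPASEF LC-MS/MS. The values, average log2 fragment/vehicle ratios by unpaired t-test, come from global-median-normalised Spectronaut label-free quantities. Proteins with ≥2 unique peptides were used.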

OTUD7B = biological target: T2, OTUD7B (UniProt Q6GQQ9)
T2 sequence (whole entry): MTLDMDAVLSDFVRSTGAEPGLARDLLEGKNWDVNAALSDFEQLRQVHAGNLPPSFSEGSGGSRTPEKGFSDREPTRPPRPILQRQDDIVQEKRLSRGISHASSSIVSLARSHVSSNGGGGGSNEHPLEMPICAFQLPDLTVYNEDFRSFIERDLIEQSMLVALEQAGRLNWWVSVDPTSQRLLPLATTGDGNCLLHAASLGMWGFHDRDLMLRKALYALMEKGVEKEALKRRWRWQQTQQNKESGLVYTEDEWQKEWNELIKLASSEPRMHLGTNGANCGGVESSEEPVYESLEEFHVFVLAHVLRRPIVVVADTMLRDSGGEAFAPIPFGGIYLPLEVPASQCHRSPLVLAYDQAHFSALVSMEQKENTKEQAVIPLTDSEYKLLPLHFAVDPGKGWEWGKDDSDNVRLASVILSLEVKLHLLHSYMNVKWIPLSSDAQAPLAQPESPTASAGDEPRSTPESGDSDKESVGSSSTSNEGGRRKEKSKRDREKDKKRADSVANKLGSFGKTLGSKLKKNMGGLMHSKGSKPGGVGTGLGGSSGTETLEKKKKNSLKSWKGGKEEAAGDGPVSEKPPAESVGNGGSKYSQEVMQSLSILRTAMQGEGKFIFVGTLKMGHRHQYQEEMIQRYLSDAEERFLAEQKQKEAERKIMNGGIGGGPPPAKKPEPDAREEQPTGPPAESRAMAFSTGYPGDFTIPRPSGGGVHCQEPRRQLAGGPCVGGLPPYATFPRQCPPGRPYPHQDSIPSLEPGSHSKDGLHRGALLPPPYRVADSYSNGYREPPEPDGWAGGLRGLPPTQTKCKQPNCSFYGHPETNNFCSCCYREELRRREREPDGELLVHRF
Method in brief: as §1

PRPF8 = PRPF8 (UniProt Q6P2Q9)
Method in brief: as §1

PSMD7 = biological target: T3, PSMD7 (UniProt P51665)
T3 sequence (whole entry): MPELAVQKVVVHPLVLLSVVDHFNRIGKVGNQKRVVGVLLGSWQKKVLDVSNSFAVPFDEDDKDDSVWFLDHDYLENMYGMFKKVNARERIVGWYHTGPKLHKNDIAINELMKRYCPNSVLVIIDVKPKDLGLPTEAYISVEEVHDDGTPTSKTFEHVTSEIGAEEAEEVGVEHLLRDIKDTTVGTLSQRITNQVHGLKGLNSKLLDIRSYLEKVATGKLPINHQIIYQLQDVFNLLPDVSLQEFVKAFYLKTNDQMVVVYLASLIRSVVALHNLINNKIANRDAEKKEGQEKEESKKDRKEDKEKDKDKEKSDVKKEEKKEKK
Method in brief: as §1

UCHL1 = UCHL1 (UniProt P09936)
Method in brief: as §1

UCHL3 = biological target: T4, UCHL3 (UniProt P15374)
T4 sequence (whole entry): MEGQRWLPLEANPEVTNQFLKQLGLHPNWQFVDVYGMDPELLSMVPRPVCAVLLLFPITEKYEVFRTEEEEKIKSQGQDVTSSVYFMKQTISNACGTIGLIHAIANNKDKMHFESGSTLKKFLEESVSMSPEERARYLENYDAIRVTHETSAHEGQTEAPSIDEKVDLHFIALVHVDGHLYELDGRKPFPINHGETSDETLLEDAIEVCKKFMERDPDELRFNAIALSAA
Method in brief: as §1

UCHL5 = biological target: T5, UCHL5 (UniProt Q9Y5K5)
T5 sequence (whole entry): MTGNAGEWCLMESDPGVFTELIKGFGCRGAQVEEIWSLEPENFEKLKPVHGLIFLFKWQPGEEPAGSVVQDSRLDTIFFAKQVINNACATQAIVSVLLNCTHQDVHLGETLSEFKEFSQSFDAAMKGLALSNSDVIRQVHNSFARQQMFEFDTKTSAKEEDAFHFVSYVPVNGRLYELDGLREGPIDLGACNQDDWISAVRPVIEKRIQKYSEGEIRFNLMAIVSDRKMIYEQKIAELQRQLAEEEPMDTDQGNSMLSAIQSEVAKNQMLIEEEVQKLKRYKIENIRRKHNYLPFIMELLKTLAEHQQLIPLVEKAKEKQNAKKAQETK
Method in brief: as §1

USP10 = USP10 (UniProt Q14694)
Method in brief: as §1

USP15 = biological target: T6, USP15 (UniProt Q9Y4E8)
T6 sequence (whole entry): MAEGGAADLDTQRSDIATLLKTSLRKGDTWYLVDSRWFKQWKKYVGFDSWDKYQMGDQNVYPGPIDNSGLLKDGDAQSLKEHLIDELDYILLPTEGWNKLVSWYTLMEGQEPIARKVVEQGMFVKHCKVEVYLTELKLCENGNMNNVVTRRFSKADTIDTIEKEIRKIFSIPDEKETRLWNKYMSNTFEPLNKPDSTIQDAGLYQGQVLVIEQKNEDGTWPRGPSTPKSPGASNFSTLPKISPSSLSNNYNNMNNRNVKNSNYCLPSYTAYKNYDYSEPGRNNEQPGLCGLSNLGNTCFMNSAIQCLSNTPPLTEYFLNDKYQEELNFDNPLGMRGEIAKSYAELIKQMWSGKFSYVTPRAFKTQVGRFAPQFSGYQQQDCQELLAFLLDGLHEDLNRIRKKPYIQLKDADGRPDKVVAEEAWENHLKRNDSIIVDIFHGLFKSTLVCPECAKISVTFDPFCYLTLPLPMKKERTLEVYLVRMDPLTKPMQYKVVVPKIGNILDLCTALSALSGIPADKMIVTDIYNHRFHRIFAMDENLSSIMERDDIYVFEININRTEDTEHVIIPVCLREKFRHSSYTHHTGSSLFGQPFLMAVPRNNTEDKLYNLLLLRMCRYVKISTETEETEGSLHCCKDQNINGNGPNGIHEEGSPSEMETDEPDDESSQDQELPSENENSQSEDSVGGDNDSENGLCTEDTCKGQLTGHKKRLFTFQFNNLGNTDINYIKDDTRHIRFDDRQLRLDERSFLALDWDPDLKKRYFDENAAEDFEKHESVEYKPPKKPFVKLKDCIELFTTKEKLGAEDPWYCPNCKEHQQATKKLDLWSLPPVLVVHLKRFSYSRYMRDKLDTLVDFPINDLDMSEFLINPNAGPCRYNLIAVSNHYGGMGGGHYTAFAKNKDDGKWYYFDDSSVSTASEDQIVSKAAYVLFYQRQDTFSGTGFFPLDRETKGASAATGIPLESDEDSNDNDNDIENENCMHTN
Method in brief: as §1

USP16 = USP16 (UniProt Q9Y5T5)
Method in brief: as §1

Measured: log2 ratio of Biotin-Ahx-Ub-VS probe labelling

Chain of USP16 (Q9Y5T5 whole entry, looked up): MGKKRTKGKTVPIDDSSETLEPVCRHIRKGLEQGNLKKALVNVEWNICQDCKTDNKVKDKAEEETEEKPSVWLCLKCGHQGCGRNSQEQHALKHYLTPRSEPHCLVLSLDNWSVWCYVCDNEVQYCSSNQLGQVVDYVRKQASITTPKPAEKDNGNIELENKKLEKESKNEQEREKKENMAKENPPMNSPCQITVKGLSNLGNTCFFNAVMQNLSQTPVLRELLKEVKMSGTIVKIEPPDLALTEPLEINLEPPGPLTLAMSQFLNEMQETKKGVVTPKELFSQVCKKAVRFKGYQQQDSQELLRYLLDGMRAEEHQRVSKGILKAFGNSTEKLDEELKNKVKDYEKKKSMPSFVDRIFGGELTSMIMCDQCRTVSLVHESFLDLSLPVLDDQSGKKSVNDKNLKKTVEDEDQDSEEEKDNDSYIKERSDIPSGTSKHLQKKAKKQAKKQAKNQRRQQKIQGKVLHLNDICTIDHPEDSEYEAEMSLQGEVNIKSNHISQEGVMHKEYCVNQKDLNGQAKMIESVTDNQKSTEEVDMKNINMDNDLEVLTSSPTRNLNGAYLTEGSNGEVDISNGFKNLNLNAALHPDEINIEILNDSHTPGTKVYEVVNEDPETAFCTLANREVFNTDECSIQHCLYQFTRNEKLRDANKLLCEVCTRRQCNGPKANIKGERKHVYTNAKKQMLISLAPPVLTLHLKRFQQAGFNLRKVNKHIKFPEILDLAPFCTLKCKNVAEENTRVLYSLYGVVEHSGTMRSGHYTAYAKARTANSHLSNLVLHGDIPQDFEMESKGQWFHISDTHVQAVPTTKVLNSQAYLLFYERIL
Chain of UCHL1 (P09936 whole entry, looked up): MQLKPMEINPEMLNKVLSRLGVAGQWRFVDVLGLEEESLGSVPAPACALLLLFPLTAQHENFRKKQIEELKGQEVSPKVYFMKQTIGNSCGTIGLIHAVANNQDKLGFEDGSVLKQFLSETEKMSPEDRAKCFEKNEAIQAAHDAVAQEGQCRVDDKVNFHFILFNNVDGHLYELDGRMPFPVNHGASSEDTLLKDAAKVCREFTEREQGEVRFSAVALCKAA
Chain of USP10 (Q14694 whole entry): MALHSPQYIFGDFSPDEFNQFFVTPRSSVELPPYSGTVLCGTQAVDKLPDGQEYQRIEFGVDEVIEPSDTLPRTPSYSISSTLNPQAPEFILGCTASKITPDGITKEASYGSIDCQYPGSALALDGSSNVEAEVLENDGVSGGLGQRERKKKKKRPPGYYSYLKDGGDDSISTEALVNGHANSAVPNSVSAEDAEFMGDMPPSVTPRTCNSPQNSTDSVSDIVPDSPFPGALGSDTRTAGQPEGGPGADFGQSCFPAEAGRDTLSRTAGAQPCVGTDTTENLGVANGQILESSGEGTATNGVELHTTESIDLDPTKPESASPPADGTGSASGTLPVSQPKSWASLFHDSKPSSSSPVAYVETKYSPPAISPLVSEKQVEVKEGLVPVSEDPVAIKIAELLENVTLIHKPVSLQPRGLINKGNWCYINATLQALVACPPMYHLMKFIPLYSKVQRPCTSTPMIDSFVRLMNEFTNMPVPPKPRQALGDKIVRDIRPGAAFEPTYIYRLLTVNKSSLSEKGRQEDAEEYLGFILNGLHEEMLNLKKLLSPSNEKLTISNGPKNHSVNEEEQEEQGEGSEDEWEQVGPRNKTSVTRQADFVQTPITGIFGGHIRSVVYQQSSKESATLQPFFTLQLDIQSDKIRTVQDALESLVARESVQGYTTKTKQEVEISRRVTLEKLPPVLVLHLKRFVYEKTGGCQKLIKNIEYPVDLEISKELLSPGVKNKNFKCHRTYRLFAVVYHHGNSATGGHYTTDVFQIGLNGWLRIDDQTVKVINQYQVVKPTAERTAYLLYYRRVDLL

CCN(Cc1ccc(C#N)cc1F)C(=O)CCl
inactive: OTUD6B -0.409 | OTUD7B -0.641 | PRPF8 0.0668 | PSMD7 -0.234 | UCHL3 0.0414 | UCHL5 -0.5 | USP10 -0.11 | USP15 -0.275 | USP16 0.17
active: UCHL1 -1.35
